The list is not random: actives were taken first. Their share in the collection is about 27%.
CYP2C9 act: activators of human CYP2C9 | recombinant CYP2C9, luciferin-H conversion, luminescence; active compounds read high; factor 1 = untreated enzyme, 0 = blocked | activation factor at 5 µM | 1.4% of 96,000 active | AID 1024;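 active means activation factor of 2 or more for CYP2C9 at a 5 µM dose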;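 further: 0 = sulfaphenazole-blocked wells and 1 = vehicle-only wells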
CYP2C19 inh: human CYP2C19 inhibition; CYP2C19 Supersomes, luciferin-H EGE luminescence, 30 min; inhibition, % at 5 µM; 21% of 96,000 active; AID 778;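 active means CYP2C19 inhibition above a set limit at 5 µM in the primary screen, cut at about 50% in these data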;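 further: plate controls were negative control wells for no effect and 2.5 mM tranylcypromine positive control for full effect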
Target sequence (P33261 whole entry, looked up): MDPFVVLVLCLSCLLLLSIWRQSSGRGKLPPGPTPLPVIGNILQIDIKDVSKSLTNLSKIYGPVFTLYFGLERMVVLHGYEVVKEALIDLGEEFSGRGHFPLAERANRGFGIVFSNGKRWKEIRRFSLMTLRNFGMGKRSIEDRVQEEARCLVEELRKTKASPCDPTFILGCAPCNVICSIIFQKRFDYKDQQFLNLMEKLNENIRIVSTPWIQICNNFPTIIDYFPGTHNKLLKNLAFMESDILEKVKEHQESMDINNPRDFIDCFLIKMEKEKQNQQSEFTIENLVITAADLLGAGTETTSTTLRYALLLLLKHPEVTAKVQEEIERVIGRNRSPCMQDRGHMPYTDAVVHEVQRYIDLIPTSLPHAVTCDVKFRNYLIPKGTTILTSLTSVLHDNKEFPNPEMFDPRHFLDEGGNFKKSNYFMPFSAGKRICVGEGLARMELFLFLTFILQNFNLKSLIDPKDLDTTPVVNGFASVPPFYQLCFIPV
sEH inh: inhibitors of human soluble epoxide hydrolase; P34913; recombinant human sEH enzymatic activity assay; inhibition, % at 2 µM; 0.34% of 91,000 active; AID 707; in the data active means inhibition above about 80%
CYP2C9 inh: inhibitors of human CYP2C9. P11712. CYP2C9 Supersomes, luciferin-H conversion, luminescence. inhibition, % at 5 µM. 20% of 96,000 active;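 active means blocking of liver enzyme CYP2C9 beyond about 50% at 5 µM, limit read from the data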
sEH activator: soluble epoxide hydrolase (human) activation; P34913; purified human sEH enzymatic activity, activator screen; activation, % at 2 µM; 0.04% of 91,000 active; in the data active means activation above about 37%
CYP2C19 act: increases human CYP2C19 enzyme activity. recombinant CYP2C19, luciferin-H EGE luminescence; active compounds read high; 0 = fully inhibited enzyme, 1 = untreated enzyme. P33261. activation factor at 5 µM. 96,000 tested, under 10 active;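 active means activation factor of at least 2 at 5 µM in the primary screen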;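 further: 0 = wells with 2.5 mM tranylcypromine and 1 = vehicle-only wells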
* hit, by the source's call; · = no result given.

SMILES	CYP2C9 act	CYP2C19 inh	sEH inh	CYP2C9 inh	sEH activator	CYP2C19 act
COc1ccc(OC)c(C(=O)CSc2nnnn2C)c1	1	28	·	4	·	0.7
COc1ccc(Cc2c(O)nc(SC)n(C(C)=O)c2=O)cc1	0.5	53*	-21	45	20	0.5
CC(C)Cc1nnc(NC(=O)c2ccncc2)s1	0	92*	-5	96*	3	0.1
Cc1cc(C)n(-c2ncnc3sc4c(c23)CC(C)CC4)n1 (stereo not drawn)	0.5	88*	2	49	-5	0.1
CCOc1nc2ccccc2nc1C	1	-8	20	-4	-17	1.1
CCc1cc(=O)oc2cc3oc(C)c(C)c3cc12	0.8	44	·	17	·	0.6
COc1ccc(N2CCN(/C(=N\S(=O)(=O)c3ccccc3)Nc3nc(C)cc(C)n3)CC2)cc1	0.3	11	-2	67*	3	0.9
N#Cc1cc(N)ccc1Sc1ccc(Cl)cc1	1.9	50	5	-87	-5	0.5
CCOC(=O)c1cc2c(c(CSc3nc4ccccc4c(=O)n3Cc3ccco3)c1)OCOC2	0.3	6	12	67*	-10	0.9
Cc1cc(C)n(-c2ncnc3sc4c(c23)CCCC4)n1	0.9	57*	15	13	-16	0.4
CC1(C(=O)O)CCC(C(=O)NC2CCCCCC2)C1(C)C (stereo not drawn)	1.2	-21	8	-17	-6	1.2
COC(=O)C1=CN(CCCN2CCCC2=O)C=C(C(=O)OC)C1c1ccccc1C(F)(F)F	0.6	7	-3	45	3	0.9
Cc1ccccc1OCC(=O)NC1=NCCS1	0.6	51*	3	38	-3	0.5
COCCn1c(C)cc(C(=O)COC(=O)c2cc3c(s2)CCC3)c1C	1.1	57*	·	-7	·	0.4
COc1ccc(C2C(C(=O)Nc3cc(C)on3)c3ccccc3C(=O)N2C)cc1OC (stereo not drawn)	0.8	4	-2	19	3	1
CCOC(=O)c1ccc(NC(=O)CC2COc3ccccc3O2)cc1 (stereo not drawn)	0.4	25	63	63*	-62	0.7
Cn1c(=O)c2cc(S(=O)(=O)N3CCC(c4ccccc4)CC3)ccc2n(C)c1=O	0.3	20	-14	68*	15	0.8
CS(=O)(=O)Nc1ccc(OCc2ccccc2)cc1	0.7	23	6	28	-5	0.8
N#CCSc1nnc(COc2ccc3ccccc3c2)o1	0.9	57*	-6	10	5	0.4
CCOC(=O)CSc1nnnn1-c1cc(OC)ccc1OC	0.4	71*	-5	65*	5	0.3
CCOc1ccc(S(=O)(=O)Nc2cc(Cl)ccc2O)cc1	0	100*	-15	100*	18	0
CC(C)C(NC(=O)c1ccccc1)c1nnc(SCC(=O)Nc2nccs2)n1C (stereo not drawn)	0.9	2	-10	9	8	1
Cc1ccc(/C=C/c2ccc(=O)n(Cc3ccc(Cl)cc3Cl)n2)cc1	0.5	22	1	48	0	0.8
CCOC(=O)C(NS(=O)(=O)c1ccccc1)(C(F)(F)F)P(=O)(OCC(C)C)OCC(C)C (stereo not drawn)	0.8	10	-20	16	19	0.9
COc1ccc(CC(=O)NNC(=S)Nc2ccc(Br)cc2)cc1	0.5	42	18	52*	-18	0.6
COc1cc(/C=N/n2c(SC)nnc(C(C)(C)C)c2=O)ccc1O	0.6	31	7	38	-6	0.7
CC(C)n1nnnc1SCC(=O)N1CCOCC1	1	5	·	0	·	1
Cc1ccc(-c2nc3ccccc3c(=O)n2CCCn2ccnc2)cc1	0.9	37	-2	7	2	0.6

Screening results: PubChem BioAssay, several laboratories
